High-throughput results: PubChem BioAssay, The Scripps Research Institute Molecular Screening Center
TEAD-YAP block – TEAD-YAP interaction inhibition | HEK-TIYL cells, TEAD-Gal4/YAP UAS-luciferase luminescence | inhibition, % at 9.12 µM | actives 1.4% (n = 640,000) | AID 1259422; in the data active = inhibition above about 32%;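 note: 0% = median of test compound wells and 100% = reference inhibitor wells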
GPR151 activ – human GPR151 activation | Q8TDV0 | PathHunter beta-arrestin GPR151 cells, luminescence | activation, % at 11.2 µM | actives 1% (n = 650,000); in the data active = activation above about 4.9%;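 note: 0% = median of compound wells and 100% = cells with positive control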
Target sequence (Q8TDV0 whole entry, looked up): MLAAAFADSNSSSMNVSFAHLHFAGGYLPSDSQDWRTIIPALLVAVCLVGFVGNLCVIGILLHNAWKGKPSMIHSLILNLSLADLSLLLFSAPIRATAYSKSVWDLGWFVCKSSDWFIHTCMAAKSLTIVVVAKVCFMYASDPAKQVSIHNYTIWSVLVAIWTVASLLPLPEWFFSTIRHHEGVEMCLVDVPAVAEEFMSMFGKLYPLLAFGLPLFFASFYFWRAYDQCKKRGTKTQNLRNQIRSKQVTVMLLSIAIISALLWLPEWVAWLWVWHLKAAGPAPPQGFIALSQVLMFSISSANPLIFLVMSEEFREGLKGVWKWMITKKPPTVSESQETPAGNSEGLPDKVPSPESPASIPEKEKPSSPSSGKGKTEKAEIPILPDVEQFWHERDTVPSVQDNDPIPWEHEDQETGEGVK
FBW7 activator – human FBW7 E3 ligase activation, primary screen | Q969H0 | AlphaScreen FBW7–phospho-cyclin E peptide binding, activator screen | normalized activity (activation), % at 26.1 µM | actives 0.13% (n = 650,000); in the data active = normalized activity above about 1.9%;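 note: purified mutant Fbw7 with reduced substrate affinity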
MITF inh – inhibitors of human MITF; O75030; AlphaScreen MITF homodimerization, bead proximity signal; inhibition, % at 2.6 µM; actives 0.91% (n = 650,000); in the data active = inhibition above about 50%;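 note: 0% = vehicle wells with protein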
MITF inh conf – confirmation of human MITF inhibitors | shares compounds with MITF inh | AlphaScreen MITF homodimerization, biotin/His-MITF beads | inhibition, % at 2.6 µM | actives 16% (n = 4,700);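 active = inhibition above a cutoff derived from the DMSO control wells, cut at about 28% in these data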;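 note: 0% = MITF dimer wells with DMSO only; inhibitors lower the bead chemiluminescence by keeping MITF from dimerizing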
AlphaScreen DR – AlphaScreen optical interference, dose response counter-screen; shares compounds with MITF inh; AlphaScreen optical interference counterscreen, cell-free; IC50, µM; actives 6% (n = 480); AID 1259373; call rule not given here
AS interf ctr – counter-screen: compounds optically interfering with AlphaScreen; shares compounds with MITF inh; LysRS AlphaScreen counterscreen, signal interference, triplicate; inhibition, % at 2.6 µM; actives 7.6% (n = 4,700); AID 1259376;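 active = inhibition above a cutoff derived from the DMSO control wells, cut at about 30% in these data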
Starred values were filed as active, the others as inactive; nt = not tested or not shown. Hits are enriched below; roughly 3.5% of the tested compounds scored in any of these assays.

SMILES	TEAD-YAP block	GPR151 activ	FBW7 activator	MITF inh	MITF inh conf	AS interf ctr	others
COc1ccc(CN2CCCC(C(=O)N3CCCCCC3)C2)cc1 (stereo not given)	7.0	-0.4	-0.1	73.2*	-7.0	-6.5
Cc1ccc(/C=C/C(=O)n2nc(C)cc2C)cc1	-17.4	1.7	0.3	-0.4	nt	nt
CC(C)CC(NC(=O)c1ccco1)C(=O)N1CCN(c2ccccn2)CC1 (stereo not given)	4.4	-0.8	0.1	19.5	nt	nt
COc1cccc(CN2CCN(Cc3cc(OC)cc(OC)c3)CC2)c1	6.4	-0.2	-0.2	80.0*	16.9	20.3
O=[N+]([O-])c1cccc(CN2CCN(S(=O)(=O)c3ccc4ccccc4c3)CC2)c1	-2.0	-0.3	-0.3	61.6*	14.3	24.3
Cc1cc(Cl)cc(Br)c1OCCNCCN(C)C	6.2	0.1	0.0	53.2*	1.0	18.2
COc1ccccc1/C=N/NC(=O)c1[nH]nc(-c2ccccc2)c1C	-59.2	-1.8	0.0	10.4	nt	nt
CCSc1nc2sccn2c(=O)c1C(=O)Nc1cc(-c2ccccc2)nn1C	-1.4	1.1	-0.5	5.8	nt	nt
CCCCCn1c(SCC(=O)OCC)nc2cc(C(=O)N3CCN(c4ccccc4)CC3)ccc2c1=O	-9.5	-0.4	0.1	18.6	nt	nt
O=c1nc(SCc2ccccc2)c2c(n1CCCO)CCCC2	2.0	-1.2	0.2	80.3*	-3.0	4.8
CN(C)CCOc1cc(-c2cn[nH]c2)ccc1NC(=O)C(O)c1ccc(F)cc1 (stereo not given)	-2.2	-0.9	-0.1	6.7	nt	nt
COc1ccc(CN2CCN(Cc3cccc4ccccc34)CC2)cc1	10.2	-0.3	-0.1	57.5*	20.9	19.0
Fc1cccc(F)c1CN1CCN(Cc2ccc3c(c2)OCO3)CC1	3.0	0.0	-0.2	59.2*	-9.3	-5.6
COc1ccc(CCNc2ccc(Cl)cn2)cc1OC	-10.1	-0.6	0.3	97.2*	-11.9	-6.1
COc1cc(OC)cc(C(=O)N(C)CCc2ccccn2)c1	-1.9	0.1	0.0	70.9*	7.0	3.9
Cc1ccc(C(=O)[C@@H]2[C@@H](c3ccccc3F)C(C#N)(C#N)[C@H]3C=Cc4ccccc4N23)cc1	-12.5	-0.2	-0.3	-7.0	nt	nt
CCN1CCN(C2=NC(=O)/C(=C/c3ccccc3O)S2)CC1	5.8	1.7	0.1	14.1	nt	nt
CCN1C(=O)N(CC)C2C1NC(=O)N2CC (stereo not given)	0.5	-0.6	0.1	-15.7	nt	nt
COc1ccc(N(C2=NCCCS2)S(=O)(=O)c2ccc(OC)cc2)cc1	4.5	0.3	0.0	55.7*	-12.1	-3.5
COc1ccc(N2CCN(C3CCCN(Cc4ccncc4)C3)CC2)cc1 (stereo not given)	0.3	-0.2	-0.2	0.0	nt	nt
CCN1C(C(=O)c2ccccc2)=C(NC(=O)c2ccc(C)cc2)c2ccccc2S1(=O)=O	-0.6	-0.8	0.0	53.6*	-0.8	0.1
COc1ccc(Nc2nnc(SCC(=O)Nc3ccccc3OC(F)F)s2)cc1	-6.1	0.5	-0.2	-0.3	nt	nt
COc1ccc(OC)c(CN2CCN(Cc3ccccc3[N+](=O)[O-])CC2)c1	4.7	-0.2	-0.8	76.8*	7.3	16.4
COc1cc(OC)c(OC)cc1/C=N/NC(=O)CC1C(=O)NN=C1C (stereo not given)	12.7	0.3	0.0	66.4*	1.1	-2.9
CCOC(=O)C(NCCC(=O)c1ccc(Cl)cc1)C(C)C (stereo not given)	15.2	-1.3	0.8	16.1	nt	nt
CN1CCN(CCOc2ccccc2-c2ccccc2)CC1	-1.3	-1.0	0.1	55.3*	4.5	4.7
